ADAM10 inh: inhibitors of human ADAM10 | O14672 | recombinant ADAM10, EDANS/DABCYL FRET peptide cleavage, 3 h | inhibition, % at 7 µM | hit rate 0.62% among 370,000 | AID 720582;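 active means inhibition above a per-campaign cutoff equal to the mean of compounds falling between control-based bounds plus 3 SD, cut at about 20% in these data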;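 further: 0% = DMSO wells while the 100% control is not disclosed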
rCAG binder: binds r(CAG) RNA repeats. inhibition, % at 3 µM. r(CAG) RNA repeat, TO-PRO-1 dye displacement fluorescence. hit rate 1.3% among 370,000. AID 651821;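 active means inhibition above the plate cutoff, the mean of all test compounds on that plate plus 3 SD, cut at about 35% in these data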;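 further: 0% = DMSO alone and 100% = 100 µM mitoxantrone as full dye displacement; higher means more dye released from RNA so lower well fluorescence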
MPTP inh: blocks calcium-induced mitochondrial swelling; isolated mouse mitochondria, Ca2+ swelling absorbance, 30 min; inhibition, % at 10 µM; hit rate 1.4% among 360,000; AID 602449;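 active means inhibition of 50% or more, scaled per plate between neutral and stimulator controls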;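 further: 0% = DMSO wells given calcium and 100% = 1 mM EGTA wells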
ADAM17 inh: inhibitors of human ADAM17; recombinant ADAM17, EDANS/DABCYL FRET peptide cleavage; inhibition, % at 6.95 µM; hit rate 0.83% among 370,000; P78536;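 active means inhibition above the mean of compounds lying between control limits plus 3 SD, set per campaign, cut at about 8.5% in these data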;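 further: 0% = DMSO-only wells as the low control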
proKLK7 act: activates the human kallikrein-7 zymogen; P49862; purified proKLK7, EDANS-DABCYL substrate fluorescence; 100% is mature enzyme control, 0% vehicle; activation, % at 7 µM; hit rate 0.9% among 370,000;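 active means activation above the mean of all tested compounds plus 3 SD, computed per campaign excluding outliers beyond control limits, cut at about 13% in these data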
Target sequence (P49862 whole entry, looked up): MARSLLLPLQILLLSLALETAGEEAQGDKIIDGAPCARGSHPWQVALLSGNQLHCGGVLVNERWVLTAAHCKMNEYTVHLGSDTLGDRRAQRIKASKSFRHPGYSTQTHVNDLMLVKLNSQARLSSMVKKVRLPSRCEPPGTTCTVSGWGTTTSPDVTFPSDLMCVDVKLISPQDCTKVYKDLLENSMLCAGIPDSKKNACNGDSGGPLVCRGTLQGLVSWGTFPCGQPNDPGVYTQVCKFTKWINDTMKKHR
DSG3 Ab inh: inhibitors of pemphigus antibody binding to human desmoglein-3 | P32926 | DSG3-coupled beads, scFv-anti-DSG3-GFP binding, flow cytometry; hits give low values | binding (percent of control), % at 10 µM | hit rate 0.48% among 310,000;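 active means binding more than 3 SD below its plate's average and above zero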;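 further: hits lower antibody fragment binding to DSG3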
ADAM10 confirm: human ADAM10 inhibition, confirmation; shares compounds with ADAM10 inh; ADAM10 QFRET peptide cleavage, EDANS fluorescence; inhibition, % at 6.95 µM; hit rate 1% among 2,100;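 active means inhibition above about 20% chosen separately for each screening run, limit read from the data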;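 further: 0% = DMSO wells and 100% = marimastat wells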
ADAM17 counter: counter-screen for ADAM10 exosite inhibitors: inhibitors of human ADAM17; shares compounds with ADAM10 inh; ADAM17 QFRET peptide cleavage, EDANS fluorescence; inhibition, % at 6.95 µM; hit rate 0.5% among 2,100;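 active means mean triplicate inhibition above the solvent-only control wells' mean plus 3 SD, cut at about 12% in these data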;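 further: 0% = DMSO wells and 100% = marimastat wells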
* marks the source's active call; other numbers are inactive results; . = not tested or not shown. In the library only some 4.7% were active in any assay of this set; here they are far more common.

SMILES | ADAM10 inh | rCAG binder | MPTP inh | ADAM17 inh | proKLK7 act | DSG3 Ab inh | ADAM10 confirm | ADAM17 counter
CC1(C(=O)NS(=O)(=O)c2ccccc2Cl)CCN1C(=O)C1(c2ccccc2)CCCC1 (stereo not given) | 2 | 33 | 0 | -1 | 1 | . | . | .
C#CC1(O)CCCC2C3CCC4CC(OC(C)=O)CCC4(C)C3C(=O)CC21C (stereo not given) | 24* | -1 | 0 | 2 | 0 | 94 | 2 | 0
COc1ccc(C2(c3ccc(OC)cc3)NC(=O)N(CC(=O)Nc3ccc(C(=O)N(C)C)cc3)C2=O)cc1 | 2 | -2 | -1 | -1 | 1 | 104 | . | .
CN(C)Cc1c(C(=O)N/N=C/c2ccccc2OCc2c(F)cccc2Cl)nnn1-c1nonc1N | 4 | 3 | 0 | 3 | 0 | 107 | . | .
Cc1ccc2nc(CN(C)C(=O)[C@H]3O[C@@H](n4cnc(C(N)=O)n4)[C@H](O)[C@@H]3O)[nH]c2c1 | -12 | -2 | . | -5 | 0 | . | . | .
COc1cccc(CN2C(=O)[C@H]3Cc4c([nH]c5ccccc45)C(C)(C)N3C2=O)c1 | 21* | -2 | 1 | 5 | 1 | 105 | 3 | 1
Cc1noc(NS(=O)(=O)c2ccc(NC(=O)CCN3C(=O)c4ccccc4C3=O)cc2)c1C | 6 | 14 | -1 | -3 | 0 | 85 | . | .
COc1ccc(/C=N/NC(=O)c2ccn[nH]2)cc1COc1ccc(Cl)cc1Cl | 21* | 15 | 0 | 3 | -1 | 95 | 7 | 3
CCOc1ccc(Cl)cc1-c1cc(C(=O)Nc2cc(OC)c(OC)c(OC)c2)[nH]n1 | 20* | 9 | 1 | 7 | 1 | . | 7 | 1
OC(c1cccc(F)c1)c1ncc(-c2ccc(Oc3ccccc3)cc2)[nH]1 (stereo not given) | 23* | 6 | 5 | 7 | 1 | . | 10 | 3
Oc1ccc(F)cc1-c1cc(-c2ccc3c(c2)OCCO3)n[nH]1 | 23* | 14 | 4 | 7 | 0 | 108 | 7 | 3
COc1cc(OC)c(N(C)S(=O)(=O)c2cccc(C(=O)OCC(=O)c3c[nH]c4ccccc34)c2)cc1Cl | 32* | 27 | 30 | -1 | -2 | 106 | 14 | 5
CCn1cc(CNC(=O)c2cc(COc3ccc(F)cc3Cl)on2)cn1 | -1 | -5 | -1 | 1 | 0 | 95 | . | .
COc1cccc(CCNS(=O)(=O)c2c(C)n[nH]c2C)c1 | 2 | 2 | . | 0 | 0 | . | . | .
O=C(NC(Cc1c[nH]c2ccccc12)C(=O)Nc1ccc(F)c([N+](=O)[O-])c1)c1cccs1 (stereo not given) | 20* | 15 | 4 | 8 | -1 | 100 | 4 | 2
COc1c2ccoc2c(OC[C@@H](OC(C)=O)C(C)(C)O)c2oc(=O)ccc12 | -69 | 3 | 0 | -21 | -1 | 108 | . | .
COc1ccc(-c2nc(-c3ccccc3)c(-c3cc([N+](=O)[O-])ccc3C)[nH]2)cc1O | 31* | 17 | 2 | 8 | 0 | 106 | 8 | 2
Cc1cc(S(=O)(=O)NCC(c2ccccc2)c2ccccc2)ccc1-n1cnnn1 | 20* | 6 | 0 | 5 | 0 | 104 | 2 | 1
CCOC(=O)c1ccc(N2C(=O)c3n[nH]c(-c4ccco4)c3C2c2ccc([N+](=O)[O-])cc2)cc1 (stereo not given) | 23* | 13 | 0 | 7 | 0 | 103 | 12 | 3
C[C@H]1CCC[C@@]2(O[C@@H](CCO)C[C@H](O)[C@H]2O)O1 | 83* | 1 | 0 | -8 | -1 | 96 | 1 | 0
Cc1ccc(N2CCN(S(=O)(=O)N3CCCCC3)CC2)cc1Cl | 0 | -4 | 0 | 0 | -1 | 99 | . | .
COc1ccc(C(=O)O[C@@H]2CCC[C@@]3(C(=O)N(Cc4ccccc4)c4ccccc43)[C@H]2NC(=O)CCc2ccccc2)cc1OC | 20* | 11 | . | 8 | 0 | . | 5 | 2
O=C(OC12CCCN(C1)/C(=C/c1ccncc1)C2)c1ccc(F)cc1 (stereo not given) | 2 | 4 | . | 1 | 0 | . | . | .
C/C(N)=C(/C#N)C(=O)CSc1nn(-c2ccc(Cl)cc2)c(=S)s1 | 24* | 12 | -1 | 8 | 1 | 105 | 4 | 1
CC1CC(=O)C2=C(C1)Nc1ccccc1SC2c1ccc(F)cc1 (stereo not given) | 21* | 0 | 23 | 2 | 1 | 86 | 4 | 1
SMILES | ADAM10 inh | rCAG binder | MPTP inh | ADAM17 inh | proKLK7 act | DSG3 Ab inh | ADAM10 confirm | ADAM17 counter
CCOC(=O)c1oc2ccccc2c1NC(=O)c1ccc2c(c1)OCO2 | -2 | 9 | 23 | -1 | 0 | 103 | . | .
O=S(=O)(c1ccc(Br)cc1)N1CCN(Cc2ccco2)CC1 | 3 | -6 | 0 | -5 | 0 | 115 | . | .
Cc1ccc(CN2CCCCC(NC(=O)c3ccc(Br)cc3)C2=O)cc1 (stereo not given) | 10 | 1 | . | 2 | 1 | . | . | .
COc1ccc(N2CCN(CCNS(=O)(=O)c3ccc(C)cc3)CC2)cc1 | 86* | 1 | 0 | 3 | 0 | 102 | 2 | 2
C[C@H](CO)N1C[C@H](C)[C@H](CN(C)C(=O)Nc2cccc(F)c2)Oc2cc(Br)ccc2S1(=O)=O | 3 | 4 | . | 0 | 1 | . | . | .
CC(C)Oc1ccc(Cl)cc1Nc1nc(NCCO)nc(N2CCCC2)n1 | 21* | 8 | 1 | 7 | 1 | 97 | 4 | 2
CC(C)C(=O)NC(c1ccccc1)c1cc([N+](=O)[O-])c2cccnc2c1O (stereo not given) | 20* | 15 | 1 | 8 | 0 | . | 10 | 4
CCOC(=O)[C@H]1[C@H]2COc3ccc(Cl)cc3[C@@H]2N2C(=O)c3cc(Br)ccc3NC(=O)[C@@]12C | 23* | 4 | -2 | 6 | 1 | 101 | 5 | 1
CC(Nc1nc(-c2ccc(F)cc2)cs1)c1nc2cc(Cl)c(N3CCCCC3)cc2n1CCCO (stereo not given) | 42* | 5 | 2 | 4 | 1 | 101 | 4 | 2
Cc1ccc(NC(=O)c2ccc(CSc3nccc(C)n3)cc2)cc1 | 22* | 0 | 1 | -2 | 0 | 98 | 3 | 0
O=C1c2cccc(OCc3ccc(F)cc3)c2CCN1Cc1ccccc1 | 20* | 0 | 15 | 5 | 0 | 100 | 4 | 2
O=C(NCC(c1cccs1)N1CCOCC1)c1cccc(S(=O)(=O)Nc2ccc(F)cc2)c1 (stereo not given) | -1 | 8 | 0 | 4 | 0 | 111 | . | .
COc1cc2c(cc1OC)CSC1C(=O)N(C)C(SC2)C(=O)N1C | 2 | 7 | . | 3 | 0 | . | . | .
